Screening results as filed in PubChem BioAssay.
HRas wt GTP bind: changes GTP binding to wildtype human HRas; P01112; GST-Ras wt beads, Bodipy-FL-GTP binding, flow cytometry; actives lie on both sides; GTP binding activity, % at 10 µM; 190,000 tested, 0.14% active; AID 759;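 active means GTP binding activity at least 20% away from the 100% baseline, either lowered as inhibitor or raised as activator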;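 further: 0% = unlabeled GTP competition control and 100% = no-compound control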
Target sequence (P01112 whole entry, looked up): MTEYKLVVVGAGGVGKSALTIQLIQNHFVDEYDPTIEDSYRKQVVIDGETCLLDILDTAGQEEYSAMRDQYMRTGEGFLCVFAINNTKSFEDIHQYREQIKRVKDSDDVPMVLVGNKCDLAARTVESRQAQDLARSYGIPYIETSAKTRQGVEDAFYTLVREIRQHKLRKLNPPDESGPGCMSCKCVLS
Rac1 mut GTP: alters GTP binding to activated mutant human Rac1. P63000. GST-Rac1 activated beads, fluorescent GTP binding, flow cytometry; actives lie on both sides; 100% means binding = to untreated wells. percent activity (GTP binding), % at 10 µM. 190,000 tested, 0.11% active. AID 764;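 active means GTP binding at least 20 percentage points away from the 100% baseline, in either direction, so actives lie on both sides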
Cdc42 wt GTP: changes GTP binding to wildtype human Cdc42 | P60953 | GST-Cdc42 beads, Bodipy-GTP binding, flow cytometry; actives lie on both sides | percent activity (GTP binding), % at 10 µM | 190,000 tested, 0.2% active;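 active means percent activity GTP binding at least 20 points away from the 100% baseline, either down as inhibitor or up as activator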;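 further: median bead fluorescence of bound Bodipy-FL-GTP at 100 nM; 0% = excess unlabeled GTP control and 100% = no compound control; below 100% means less GTP binding so inhibitor and above means activator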
Target sequence (P60953 whole entry, looked up): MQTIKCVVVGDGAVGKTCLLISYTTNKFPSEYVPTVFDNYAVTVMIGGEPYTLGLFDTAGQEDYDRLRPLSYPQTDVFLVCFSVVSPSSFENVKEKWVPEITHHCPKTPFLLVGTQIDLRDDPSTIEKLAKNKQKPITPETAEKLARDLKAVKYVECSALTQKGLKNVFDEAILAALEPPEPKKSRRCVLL
Rab2A wt mod: changes GTP binding to wildtype dog Rab2A, up or down; GST-Rab2 wt beads, Bodipy-GTP binding, flow cytometry; P61105; 190,000 tested, 0.19% active; GTP binding activity, % at 10 µM;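 active means GTP binding activity at least 20 points away from 100%, either lowered or raised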;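 further: 0% = beads with excess unlabeled GTP and 100% = no-compound control corrected for plate trend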
Rac1 wt modul: modulators of human Rac1 wildtype GTP binding; GST-Rac1 beads, fluorescent GTP binding, flow cytometry; actives lie on both sides; 0 = cold GTP competed, 100 = untreated; 190,000 tested, 0.27% active; AID 757; P63000; GTP binding activity (% of control), % at 10 µM;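 active means GTP binding activity at least 20 points away from the 100% control level, either lower or higher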
Rab7 wt GTP bind: dog Rab7 wildtype GTP binding, inhibitors and activators. GST-Rab7 beads, fluorescent GTP binding, flow cytometry; actives lie on both sides; untreated = 100%, excess cold GTP = 0%. GTP binding activity (percent of control), % at 10 µM. 190,000 tested, 0.055% active. AID 758;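 active means fluorescent GTP binding to Rab7 beads changed by at least 20 points from the 100% baseline, either direction, mostly lower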;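 further: median green fluorescence of bound Bodipy-FL-GTP per Rab7 bead population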
An asterisk follows results filed as active; [ ] = another dose, or the depositor's remark. Only some compounds are listed: those with a hit (about 0.38% of all), similar ones and a draw of the others.

SMILES	HRas wt GTP bind	Rac1 mut GTP	Cdc42 wt GTP	Rab2A wt mod	Rac1 wt modul	Rab7 wt GTP bind
CSc1nnc(C)c(/C=C/Nc2ccc(F)cc2)n1	94.0	94.0	93.0	94.0	89.0	94.0
O=C(Cc1ccccc1)Nc1cccc(N2C(=O)C=CC2=O)c1	102.0	102.0	102.0	103.0	106.0	103.0
Cc1cc(-c2n[nH]c(=S)n2/N=C/c2ccc(Cl)c([N+](=O)[O-])c2)n[nH]1	94.0	94.0	97.0	92.0	96.0	99.0
CCC(Sc1nc(-c2ccccc2)cc(=O)[nH]1)C(=O)O (configuration not stated)	94.0	94.0	94.0	93.0	96.0	96.0
COc1cc(/C=C/c2ccc3cccc([N+](=O)[O-])c3n2)ccc1OCC(=O)O	72.0*	85.0	70.0*	69.0*	80.0	95.0
CCC(C(=O)NC1CCCC1)N(C(=O)Cn1nnc(-c2ccc(C)o2)n1)c1cnc2ccccc2c1 (configuration not stated)	104.0	106.0	107.0	105.0	125.0*[activator]	101.0
O=C(Nc1nc(-c2ccc(S(=O)(=O)N3CCCC3)cc2)cs1)c1cccs1	71.0*	84.0	71.0*	70.0*	87.0	90.0
C(#Cc1ccccc1)C[N+]1(CC#Cc2ccccc2)CCCC1	103.0	98.0	103.0	102.0	103.0	104.0
COc1cc2c(-c3ccc(O)cc3)nc3c(c(C)nn3-c3ccccc3)c2cc1OC	97.0	99.0	93.0	97.0	99.0	101.0
COc1ccc(/C=N/NC(=O)C(=O)NCc2cccnc2)cc1	97.0	101.0	103.0	100.0	98.0	94.0
O=C(COc1ccccc1/C=C\c1[nH]c(=O)[nH]c(=O)c1[N+](=O)[O-])Nc1ccccc1	79.0*	77.0*	73.0*	77.0*	79.0*	95.0
O=C(O)C1=C[C@H](c2ccc(C(F)(F)F)cc2)C[C@H](OCc2ccc(CO)cc2)O1	80.0	76.0*	74.0*	76.0*	77.0*	90.0
Cn1c(=O)[nH]c(=O)c2c1nc(Br)n2CC(O)COc1ccc(Cl)cc1 (configuration not stated)	99.0	98.0	100.0	100.0	101.0	103.0
COc1ccc(N/C=C/c2nc(SC)nnc2C)cc1	69.0*	81.0	67.0*	66.0*	64.0*	90.0
Cc1ccc(C(=O)c2ccccc2C(=O)OCC(=O)NCC2CCCO2)cc1 (configuration not stated)	101.0	97.0	98.0	99.0	102.0	106.0
CC(=O)Oc1ccc2c(=O)c(-c3nc4ccccc4s3)coc2c1	96.0	95.0	97.0	96.0	97.0	95.0
O=C(O)c1cc([N+](=O)[O-])ccc1NCc1ccccc1	150.0*[activator]	146.0*[activator]	172.0*[activator]	153.0*[activator]	204.0*[activator]	137.0*[activator]
CCOc1cccc(CN2CCN(CCc3ccccc3)C(CCO)C2)c1O (configuration not stated)	85.0	85.0	87.0	89.0	88.0	98.0
CCOC(=O)c1c(C)[nH]c(C)c1C(=O)COc1ncnc2cc([N+](=O)[O-])ccc12	70.0*	81.0	64.0*	63.0*	63.0*	74.0*
NS(=O)(=O)c1ccc(N2N=C(c3ccccc3)CC2c2ccccc2)cc1 (configuration not stated)	98.0	97.0	71.0*	100.0	99.0	94.0
COc1ccccc1NC(=O)c1ccc(NC(=O)CSc2n[nH]c(N)n2)cc1	96.0	97.0	102.0	97.0	102.0	97.0
CC1=NC(=O)C(N=Nc2ccccc2C(=O)O)N1c1ccccc1 (configuration not stated)	84.0	81.0	80.0	80.0	79.0*	91.0
Cc1cc(C(=O)Oc2ccccc2C(=O)O)c(C)o1	110.0	119.0	120.0*[activator]	116.0	127.0*[activator]	104.0
COC(=O)c1ccc(COc2ccccc2/C=N/Nc2cccc(C(=O)O)c2)cc1	121.0*[activator]	128.0*[activator]	124.0*[activator]	128.0*[activator]	141.0*[activator]	126.0*[activator]
COc1ccc(OCCC(=O)NCC23CC4CC(CC(C4)C2)C3)cc1	94.0	93.0	97.0	94.0	95.0	94.0
SMILES	HRas wt GTP bind	Rac1 mut GTP	Cdc42 wt GTP	Rab2A wt mod	Rac1 wt modul	Rab7 wt GTP bind
O=c1[nH]c2sc3c(c2c2nncn12)CCCC3	78.0*	88.0	79.0*	77.0*	76.0*	85.0
CC(C)Cn1c(N)c(C=O)c(=O)[nH]c1=O	96.0	99.0	102.0	98.0	99.0	95.0
O=C(N1CCOCC1)C12CC3CC(C1)CC(n1cnc(Cl)n1)(C3)C2	102.0	100.0	106.0	101.0	105.0	97.0
Cc1ccc(-c2nnc3c4ccccc4c(C)nn23)cc1S(=O)(=O)N1CCN(CCO)CC1	85.0	95.0	82.0	79.0*	88.0	86.0
COc1cc(NC(=O)COC(=O)/C=C/c2ccc(Cl)cc2Cl)cc(OC)c1	98.0	98.0	99.0	96.0	96.0	96.0
CCN(CC)CCN(C(=O)c1c(F)cccc1F)c1nc2cc(C)cc(C)c2s1	95.0	95.0	98.0	97.0	98.0	95.0
CCCCCCCC(=O)NNC(=O)Cc1ccccc1	95.0	95.0	97.0	96.0	93.0	94.0
O=C(Nc1cccc(-c2ccc3nncn3n2)c1)c1ccco1	85.0	89.0	86.0	87.0	77.0*	91.0
CCOC(=O)Nc1sc(C)c(C)c1C(N)=O	100.0	99.0	99.0	97.0	104.0	104.0
COc1ccc(/C=N/NC(=O)c2ccco2)cc1Cn1nc(C)c([N+](=O)[O-])c1C	96.0	94.0	96.0	98.0	95.0	97.0
O=C(COc1ncnc2cc([N+](=O)[O-])ccc12)NCCc1ccc(Cl)cc1	84.0	90.0	81.0	80.0	77.0*	92.0
O=C(Cc1c[nH]c2ccccc12)NC1(C(=O)NC2CCCC2)CCCCC1	98.0	95.0	98.0	100.0	100.0	106.0
O=C(NCCc1c[nH]c2ccccc12)c1cccc(S(=O)(=O)Nc2ccccc2Cl)c1	83.0	89.0	93.0	79.0*	80.0	88.0
COc1cccc(C(=O)C2CCCN(C(=O)c3cccc(C#CC(C)(C)O)c3)C2)c1 (configuration not stated)	96.0	97.0	97.0	97.0	97.0	101.0
O=C(NN=C1C2CC3CC1CC(Cl)(C3)C2)c1ccccn1	98.0	99.0	98.0	98.0	100.0	101.0
Cc1cccc(Cc2c(C)nc3nc(SCC(=O)O)nn3c2C)c1	78.0*	68.0*	66.0*	74.0*	72.0*	89.0
O=C1CN(C(=O)Cn2ncc(Cl)c(Cl)c2=O)c2ccccc2N1	97.0	93.0	96.0	98.0	99.0	103.0
Cc1nnc2ccc(-c3cccc(NC(=O)c4ccc(Br)o4)c3)nn12	86.0	90.0	88.0	86.0	79.0*	91.0
O=C(O)C1CCCN1C(=O)OCc1ccccc1 (configuration not stated)	121.0*[activator]	121.0*[activator]	128.0*[activator]	122.0*[activator]	139.0*[activator]	120.0*[activator]
CC(C)CCNC(=O)Cc1ccc(Nc2nc(=S)[nH]c3ccccc23)cc1	75.0*	89.0	80.0	75.0*	73.0*	96.0
